Measured values as given in PubChem BioAssay AID729 (The Scripps Research Institute Molecular Screening Center, 2007).
The whole screen tested about 97,000 compounds, of which about 450 (0.46%) were called active. No stated cut-off is given here; in the data, active means activation above about 16%; inactive means the rest. The full list was thinned out, with actives kept by preference.

Target: Sphingosine 1-phosphate receptor 2 (Homo sapiens) (UniProt O95136)
Experiment: activation of human S1P2 receptor – cell-based, primary screen (AID 729);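 further: 0% = vehicle low control and 100% = maximal reference agonist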
Conditions: S1P2-expressing cell line, agonist reporter read-out; at 4.5 µM; active compounds read high

Sphingosine 1-phosphate receptor 2 (Homo sapiens), sequence (O95136 whole entry, looked up): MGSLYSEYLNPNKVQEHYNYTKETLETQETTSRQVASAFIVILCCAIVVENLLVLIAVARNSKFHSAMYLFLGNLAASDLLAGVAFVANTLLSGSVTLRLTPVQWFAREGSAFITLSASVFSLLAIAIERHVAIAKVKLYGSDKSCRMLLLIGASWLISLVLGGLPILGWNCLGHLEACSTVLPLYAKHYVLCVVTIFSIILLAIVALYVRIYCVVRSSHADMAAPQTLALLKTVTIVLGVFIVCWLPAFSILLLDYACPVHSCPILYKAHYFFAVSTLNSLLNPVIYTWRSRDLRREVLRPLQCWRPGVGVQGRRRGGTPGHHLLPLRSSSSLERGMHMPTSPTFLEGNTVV

activation, active:
N#Cc1c(N)n(CCOC(=O)c2ccc(Cl)cc2)c2nc3ccccc3nc12 16.5%
CCN(CC)c1nc(-c2ccccc2)cc(C(F)(F)F)c1C#N 23.9%
Nc1nnc(SCCN2C(=O)c3ccccc3S2(=O)=O)s1 17.5%
CSc1nc2ccccc2cc1/C=C(\C#N)c1ccc(Cl)cc1Cl 19.8%
O=c1[nH]c(-c2cccs2)nc2ccccc12 71.4%

activation, inactive:
O=C1CCCc2c1nc(-c1cccc(Cl)c1)n2O -8.02%
Cc1nn(CC(=O)Nc2nc3ccccc3s2)c(C)c1[N+](=O)[O-] -7.14%
Cc1ccccc1CSCCNC(=O)c1ccc(Cl)c(S(=O)(=O)N2CCOCC2)c1 -6.39%
CCOC(=O)c1nnn(-c2nonc2-n2cccc2)c1CN1CCOCC1 -2.91%
N#CCSc1nc2c(c(=O)n1Cc1ccccc1)C1(CCCC1)Cc1ccccc1-2 -7.66%
COc1ccc(-c2cc(C(=O)n3cnc4ccccc43)c3ccccc3n2)cc1 -1.61%
O=S(=O)(NCC1OCCc2ccccc21)c1ccccc1 (stereo unspecified) 0.09%
O=C1CCCc2nn(-c3ccccc3)nc21 -3.05%
CSc1nc(-c2ccco2)nn1C(=O)CCc1ccccc1 -4.35%
O=C(O)c1cc2ccccc2c(=O)s1 -6.32%
COc1cc(C(O)c2nc3ccccc3n2C)cc(OC)c1OC (stereo unspecified) -6.52%
O=C(COc1ccc2c(C(F)(F)F)cc(=O)oc2c1)Nc1ccc2c(c1)OCCO2 -0.82%
O=C(/C=C/c1ccc(Cl)cc1Cl)NCc1ccco1 -1.23%
Cc1c(Nc2nc3ccccc3nc2NS(=O)(=O)c2cccs2)c(=O)n(-c2ccccc2)n1C -4.46%
Cc1noc(C)c1CSCC(=O)Nc1nc2ccc(Oc3ccccc3)cc2s1 -9.84%
Cc1ccc2oc(=O)c3cnn(CC(=O)N(Cc4ccco4)C4CCCCC4)c3c2c1 -2.42%
COc1ccc(N(CC(=O)N/N=C/c2cccs2)S(=O)(=O)c2ccc(OC)c(OC)c2)cc1 -7.16%
O=C(CO/N=C/c1ccccc1O)NNC(=O)c1ccccc1Cl -5.77%
Cc1ccc(S(=O)(=O)Nc2nc(C)cc(-n3nc(C)cc3C)n2)cc1 -3.06%
Cc1ccc(-n2c(=O)c(C#N)cc3c(=O)n4ccccc4nc32)cc1C 5.21%
CSc1ccccc1-c1nnc(-c2ccc(Cl)cc2)o1 -1.63%
COc1ccc(/C=N/Nc2nc3ccccc3o2)cc1OC 1.35%
O=C1Nc2ccc(Br)cc2/C1=N/N=C/C1=C(N2CCOCC2)C(=C\c2ccccc2)/CC1 -5.74%
CNC(=O)CN1C(=O)c2ccccc2S1(=O)=O -1.63%
N#C/C(=C/c1ccc(Cl)cc1)NC(=O)c1ccccc1 -4.04%
Cn1nnnc1SCC(=O)Nc1ccccc1C(=O)NC1CC1 -4.5%
COc1ccc(-c2nc3ccccc3n2CCC(C)C)cc1OC -4.13%
COc1ccc(N2CCN(C(=O)CCc3nc(-c4ccc(C)cc4)no3)CC2)cc1 -1.72%
Cc1nn(C)cc1C(=O)NNC(=S)Nc1ccc(Cl)cc1 -6.95%
Cc1ccc(-n2c(SCC(=O)Nc3ccc4c(c3)OCO4)nnc2-c2ccccn2)cc1 -1.29%
COc1ccc(C(=O)Nc2ccc(F)cc2F)cc1 -5.08%
CN(C)CCCn1c(N)c(C#N)c2nc(C#N)c(C#N)nc21 12.8%
COc1ccc(CSc2nc(N3CCOCC3)c3c(c2C#N)CC(C)(C)OC3)cc1 -4.98%
CC1Cc2ccccc2N1CC(=O)Nc1ccc2c(c1)OC(F)(F)O2 (stereo unspecified) 2.93%
CC(CN1CCOCC1)c1ccccc1 (stereo unspecified) -0.64%
Cc1ccc(/C=N/NC(=O)C2=NNC(c3ccccc3)(c3ccccc3)C2)c(O)c1 2.35%
CCCCNC(=O)C1CCCN(S(=O)(=O)c2ccc(S(=O)(=O)NCC(C)C)cc2)C1 (stereo unspecified) -2.41%
COCCOC(=O)C1=C(C)Nc2nc(C)nn2C1c1ccccc1 (stereo unspecified) 0.76%
C=CCO/N=C(\C)c1c(O)c(C)c(-c2ccccc2)n(-c2ccccc2)c1=O -3%
Cc1ccc(-c2csc(SCC(=O)Nc3cc(C)on3)n2)cc1 -3.51%
Cc1ccc(S(=O)(=O)N2CCN(S(=O)(=O)N3CCOCC3)CC2)cc1 -6.81%
COc1ccc(N(CCC#N)S(=O)(=O)c2ccc(Cl)cc2)cc1 -1.5%
COc1ccc(CCNC(=O)CN(c2ccccc2)S(C)(=O)=O)cc1OC -5.51%
Cc1nnc(SCC(=O)Nc2ncc3c(n2)CC(C)(C)CC3=O)s1 -4.47%
C/C(=N\NS(=O)(=O)c1cccc([N+](=O)[O-])c1)c1cc2ccccc2o1 -4.08%
CO/N=C/c1ccc(N2CCN(C(=O)c3cccc(Cl)c3)CC2)c([N+](=O)[O-])c1 -3.08%
C=CCn1c(N)c(C(=O)OCC(C)C)c2nc3ccccc3nc21 -4.83%
O=C1/C(=C/c2cccs2)CCc2ccccc21 -5.98%
COc1ccc(Cc2nnc(SCC(=O)c3cccc([N+](=O)[O-])c3)n2C)cc1 -3.41%
CC12CN3CC(C)(CN(C1)C3c1ccc(Cl)cc1Cl)C2=O (stereo unspecified) -3.81%
CC(C)(C)C(=O)Cn1c(NCCO)nc2ccccc21 0.17%
CCCCNC(=O)CCNC(=O)c1ccc(C(C)(C)C)cc1 -3.72%
CN(c1cccc(NC(=O)Nc2ccc(Cl)cc2)c1)S(C)(=O)=O -3.59%
Cc1sc(NC(=O)C2C3CCC(O3)C2C(=O)O)c(C(=O)OC(C)C)c1-c1ccc(Cl)cc1 (stereo unspecified) -9.04%
Nc1c(-c2ccc(F)cc2)cnn1C1CCS(=O)(=O)C1 (stereo unspecified) -4.76%
CCOc1cc(C2C(C(=O)OC)=CN(C3CCCC3)C=C2C(=O)OC)cc(Br)c1O 7.13%
